Hits are enriched below; roughly 32% of the tested compounds scored in any of these assays.
PostGolgi yeast: growth inhibition of a yeast mutant, post-Golgi transport screen. post-Golgi transport phenotypic cell assay. inhibition, % at 10 µM. 98,000 compounds, 0.9% hits. AID 739;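 also: yeast cells grown in 1536-well plates; yeast grown about 18 h at 30C before absorbance read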
CYP2C19 inhib: inhibitors of human CYP2C19. 96,000 compounds, 21% hits. P33261. CYP2C19 Supersomes, luciferin-H EGE luminescence, 30 min. AID 778. inhibition, % at 5 µM;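 active = CYP2C19 inhibition above a set limit at 5 µM in the primary screen, cut at about 50% in these data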;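 also: plate controls were negative control wells for no effect and 2.5 mM tranylcypromine positive control for full effect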
Target sequence (P33261 whole entry, looked up): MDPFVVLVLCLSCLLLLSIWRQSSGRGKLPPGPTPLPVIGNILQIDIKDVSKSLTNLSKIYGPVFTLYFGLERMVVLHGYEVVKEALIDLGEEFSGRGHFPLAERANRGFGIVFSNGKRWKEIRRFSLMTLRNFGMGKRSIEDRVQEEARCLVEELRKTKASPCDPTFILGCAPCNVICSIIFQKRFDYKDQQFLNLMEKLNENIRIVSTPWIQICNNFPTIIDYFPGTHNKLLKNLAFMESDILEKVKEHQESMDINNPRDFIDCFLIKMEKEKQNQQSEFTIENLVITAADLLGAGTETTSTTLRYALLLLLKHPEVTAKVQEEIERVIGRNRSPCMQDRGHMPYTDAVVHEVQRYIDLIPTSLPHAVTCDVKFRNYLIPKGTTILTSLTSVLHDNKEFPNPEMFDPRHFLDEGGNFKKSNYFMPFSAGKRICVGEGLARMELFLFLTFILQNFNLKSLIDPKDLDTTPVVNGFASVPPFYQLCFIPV
CYP2C9 activ: activators of human CYP2C9; recombinant CYP2C9, luciferin-H conversion, luminescence; active compounds read high; factor 1 = untreated enzyme, 0 = blocked; P11712; 96,000 compounds, 1.4% hits; activation factor at 5 µM;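 active = activation factor of 2 or more for CYP2C9 at a 5 µM dose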;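 also: 0 = sulfaphenazole-blocked wells and 1 = vehicle-only wells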
CYP2C19 act: activators of human cytochrome P450 2C19. P33261. recombinant CYP2C19, luciferin-H EGE luminescence; active compounds read high; 0 = fully inhibited enzyme, 1 = untreated enzyme. activation factor at 5 µM. 96,000 tested, under 10 active. AID 1025;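 active = activation factor of at least 2 at 5 µM in the primary screen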;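 also: 0 = wells with 2.5 mM tranylcypromine and 1 = vehicle-only wells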
CYP2C9 inhib: human CYP2C9 inhibition; P11712; CYP2C9 Supersomes, luciferin-H conversion, luminescence; inhibition, % at 5 µM; 96,000 compounds, 20% hits; AID 777;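 active = blocking of liver enzyme CYP2C9 beyond about 50% at 5 µM, limit read from the data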
PostGolgi ctrl: growth of the yeast control strain, post-Golgi counter-screen; efflux-deficient yeast background strain, growth absorbance A615, 16 h; inhibition, % at 10 µM; 98,000 compounds, 5% hits; AID 738
* marks the source's active call; other numbers are inactive results; · = no result given. Rule as the data show it, unless noted: active = inhibition above about 30%; inactive = the rest.

SMILES	PostGolgi yeast	CYP2C19 inhib	CYP2C9 activ	CYP2C19 act	CYP2C9 inhib	PostGolgi ctrl
Cc1cc(OCC(=O)Nc2c(C)n(C)n(-c3ccccc3)c2=O)c2c3c(c(=O)oc2c1)CCC3	·	10	1	0.9	-2	·
COc1ccc(Oc2cc(NC(=O)c3nn(C)cc3[N+](=O)[O-])cc([N+](=O)[O-])c2)cc1	0	66*	0.1	0.3	91*	6
CCCCn1c(O)c(C(C)=Nc2ccc(OCC)cc2)c(=O)[nH]c1=O	52*	25	0.6	0.8	43	26
CCN1CCN(Cc2cc(Br)ccc2O)CC1	-27	22	1.3	0.8	-33	0
COC(=O)c1c(N)n(Cc2ccc(OC)cc2)c2nc3ccccc3nc12	-4	75*	0.3	0.3	71*	27
COC(=O)CC1(CC(=O)OC)C(=O)NC(=O)NC1=O	-1	-2	1.1	1	-6	0
CCOc1ccccc1-n1c(O)c(C=NCCCN(CC)CC)c(=O)[nH]c1=O	12	0	1	1	-2	2
CCn1c(O)c(C=NCc2cccs2)c(=O)[nH]c1=O	0	-4	1.1	1	-7	13
c1ccc2c(c1)CNc1ccccc1O2	-11	48	0.9	0.5	8	7
CCOP(=O)(OCC)C(C)(C)NC(=O)C(Cl)(Cl)Cl	1	37	1	0.6	4	2
CC1(C)CC(=O)C(C2(O)C(=O)NC(=O)NC2=O)=C(O)C1	1	6	0.9	0.9	8	7
O=C1C2CCN(CC2)C1Cc1ccc(OCCOc2ccccc2)cc1 (stereo not drawn)	1	-15	1.1	1.1	-9	43*
CC1CCN(S(=O)(=O)c2ccc(NN=C(C#N)C#N)cc2)CC1	-1	4	0.1	1	94*	10
O=C1OCCC1NC1=NCCC1 (stereo not drawn)	-1	-2	1	1	1	1
CC(C)(C)n1c(O)c(C=Nc2ccc3c(c2)CCC3)c(=O)[nH]c1=O	1	38	0.3	0.6	74*	45*
CC(C)OC(=O)c1c(N)n(Cc2ccco2)c2nc3ccccc3nc12	9	·	·	·	·	35*
O=c1[nH]c(=O)n(C2CCCCC2)c(O)c1C=NCCCn1ccnc1	3	61*	0.5	0.4	50*	-2
O=C1C2CCCN2C(c2cccnc2)N1c1cccc(Cl)c1 (stereo not drawn)	-3	16	0.9	0.8	15	4
COc1ccc(Nc2ncc(C(=O)N3CCC4(CC3)OCCO4)c3ccccc23)cc1	-6	23	0.9	0.8	14	1
CCc1sc(C(=O)N2CCC3(CC2)OCCO3)cc1Br	6	96*	1.7	0	-65	5
Cc1ccc2nc(-c3ccncc3)cc(C(=O)N3CCC4(CC3)OCCO4)c2c1	4	17	0.5	0.8	51*	13
CCN1CC=C(c2c[nH]c3ccccc23)CC1	12	-14	1.1	1.1	-12	-3
Cc1cccc(C)c1NC1=NCCCCS1	0	-3	1.2	1	-24	-10
CN1/C(=C\C=C\C2=[N+](C)c3ccc4ccccc4c3C2(C)C)C(C)(C)c2ccccc21	101*	67*	0.4	0.3	56*	100*
Nc1ccc2c(c1)oc1ccccc12	5	22	0.8	0.8	21	17
SMILES	PostGolgi yeast	CYP2C19 inhib	CYP2C9 activ	CYP2C19 act	CYP2C9 inhib	PostGolgi ctrl
CCC1(c2ccccc2)C(=O)N(COC)C(=O)N(COC)C1=O	1	79*	0.9	0.2	12	-12
COc1cccc(OCC(=O)N2CCN(C)CC2)c1	3	54*	1.2	0.5	-15	2
CCCCOC(=O)C1=C(N)OC2=C(C(=O)CC(C)(C)C2)[C@]12C(=O)N(C)c1ccccc12	-5	12	1	0.9	2	16
O=C(CCn1c(=O)oc2ccccc21)N1CCC2(CC1)OCCO2	4	44	1.1	0.6	-9	2
COc1ccc(CN2CC3CC(C2)c2cccc(=O)n2C3)cc1OC (stereo not drawn)	11	-4	1	1	0	4
CCOC(=O)c1c(C)n(Cc2ccco2)c2c1cc(O)c1ccccc12	5	-2	0.2	1	82*	11
O=P(Nc1ccccc1)(Nc1ccccc1)Oc1cccc(Cl)c1	-8	47	0.5	0.5	51*	16
O=C(c1cc(=O)[nH]c2ccc(Br)cc12)N1CCC2(CC1)OCCO2	-4	10	0.9	0.9	7	0
Cc1ccc(-n2c(O)c(C=NC3CCCC3)c(=O)[nH]c2=O)c(C)c1	-5	94*	0.9	0.1	10	-1
Cc1ccc(C)c(C2(O)CC(C)N(C)CC2C)c1 (stereo not drawn)	-3	-16	1.1	1.2	-11	28
O=c1[nH]c(=S)n(CCC2=CCCCC2)c(O)c1C=NCCCn1ccnc1	6	93*	0	0.1	98*	-8
Cc1cccc(N2C(=O)CC(=O)NC2=O)c1	5	-10	1.1	1.1	-9	14
CCCCCCCSc1cc(OC)c(CCN(C)C)cc1OC	4	67*	1	0.3	-1	84*
O=P(c1ccccc1)(c1ccccc1)N1CCCCC1	6	29	0.6	0.7	38	15
O=C1C2CCN(CC2)C1Cc1ccccc1O (stereo not drawn)	2	0	1	1	0	0
O=P1(Nc2ccc(F)cc2)COc2ccccc2OC1	9	64*	1.1	0.4	-11	3
CC12CN3C(O)C(C)(C1)CC(C)(C2)C3O (stereo not drawn)	-5	10	1	0.9	-1	20
c1cncc(C2CCCCN2Cc2ccc3c(c2)OCO3)c1 (stereo not drawn)	-3	97*	0.8	0	20	4
CCCCn1c(O)c(C(CC)=NCc2ccc3c(c2)OCO3)c(=O)[nH]c1=O	5	74*	0.2	0.3	82*	55*
CCN(CC)CCCN=C(C)c1c(O)n(-c2ccc(C)cc2)c(=O)[nH]c1=O	5	-9	1.1	1.1	-12	0
O=C(Cc1ccccc1)Oc1cccc(N2C(=O)CCC2=O)c1	3	20	0.8	0.8	17	33*
O=c1cccc2n1CC1CC2CN(c2ncnc3c2cnn3-c2ccc(Cl)cc2)C1 (stereo not drawn)	·	-15	0.9	1.1	12	·

Screens from PubChem BioAssay.
